Records with an inconclusive call do not appear. A call without a number means that no potency is given here. The source made the active and inactive calls. Calls follow the shape of the dose curve; as a rule, active = well fitted activation curve with a large enough effect; inconclusive = small, poorly fitted or top-dose-only effect; inactive = no such curve, though single readings can be large or run the other way.
Test: qHTS Assay for Identifying a Potential Treatment of Ataxia-Telangiectasia: Hit Validation;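 also: phospho-KAP1 level by AlphaLISA as a proxy for ATM-like kinase activity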
Conditions: Ataxia-telangiectasia cell-based hit validation qHTS, in ATM-null A-T patient fibroblasts; series mostly up to 76.9 µM
In short: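 KAP-1 phosphorylation was read by AlphaLISA as a measure of ATM-like activity in ATM-null F2112 fibroblasts. Compounds spanned up to 76.7 uM final, with 60 min exposure at 37C and a 6 hr detection incubation at 25C.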
With `CCS(=O)(=O)c1ccc(C(=O)Nc2ccccc2)c(Cl)c1Cl` the Potency was 29.2 µM (active).
For `CC(C)(CN1CCN(c2ccccc2)CC1)NS(=O)(=O)c1ccccc1`, the Potency was “inactive”.
For `COc1cccc(CNCc2ccc(OC)c3ccccc23)c1OC`, the Potency was “inactive”.
For `Cc1nc(Nc2ccc(Cl)cc2)c2oc3ccccc3c2n1`, the Potency was “inactive”.
For `Cc1nc(SCC(=O)Nc2cc(C(N)=O)cc(C(N)=O)c2)c2c(C)c(C)sc2n1`, the Potency was “inactive”.
With `CC1=NN(C(C#N)c2ccc([N+](=O)[O-])cc2)C(C)(C)C1` (stereo unspecified) the Potency was “inactive”.
In the case of `C(=N\Nc1ccccn1)/c1c[nH]c2ccccc12`, the Potency is reported as “inactive”.
With `Cn1cnc([N+](=O)[O-])c1SCCO` the Potency was “inactive”.
For `CCCCn1c2c(c(=N)c3ccccc31)CCC2`, the Potency was “inactive”.
With `COC(=O)Cn1ccc2cc(S(=O)(=O)N3CCCCC3)ccc21` the Potency was “inactive”.
With `CCC(=O)c1ccc2c(c1)OCCO2` the Potency was “inactive”.
In the case of `COc1cc(C(=O)NCCC(=O)NCCCN2CCCCC2)cc(OC)c1OC`, the Potency is reported as “inactive”.
With `COc1ccc(C2/C=C\CN(S(=O)(=O)c3ccc4ccccc4c3)CC(=O)N2Cc2ccc(F)cc2)cc1` (stereo unspecified) the Potency was 29.2 µM (active).
In the case of `O=C(CNCc1cccs1)Nc1cc(S(=O)(=O)N2CCCC2)ccc1Cl`, the Potency is reported as “inactive”.
In the case of `CCC[C@H]1CCCC/C=C\CCCC(=O)OCCN1C(=O)OC(C)(C)C`, the Potency is reported as “inactive”.
In the case of `Cc1ccc(OCC(=O)N(Cc2cccs2)C2CCS(=O)(=O)C2)cc1C` (stereo unspecified), the Potency is reported as “inactive”.
With `Cc1ccc(-c2noc(CCC(=O)NC3CCN(Cc4ccccc4)CC3)n2)cc1` the Potency was “inactive”.
In the case of `O=C1C2C3C=CC(CC3)C2C(=O)N1c1cccc(Br)c1` (stereo unspecified), the Potency is reported as “inactive”.
For `S=c1[nH]nc(COc2ccccc2)n1/N=C/c1ccccc1Cl`, the Potency was “inactive”.
In the case of `CCS(=O)(=O)N1Cc2ccccc2CC1C(=O)Nc1cccc(OC)c1` (stereo unspecified), the Potency is reported as “inactive”.
With `Cc1ccc2c(c1)sc(=NC(=O)C1CC1)n2C` the Potency was 18.4 µM (active).
In the case of `CC1CCCC(C)N1CCCNC(=O)Cn1ncc2c3ccccc3n(C)c2c1=O` (stereo unspecified), the Potency is reported as 23.2 µM (active).
For `COc1ccccc1Nc1nc(NCCCN(C)C)nc(N)c1[N+](=O)[O-]`, the Potency was “inactive”.
With `CC(C)CNS(=O)(=O)c1cc(C(=O)O)c(Cl)cc1Cl` the Potency was “inactive”.
In the case of `CCc1ccc(NC(=O)CNCc2ccc(OC)c(OC)c2)cc1`, the Potency is reported as “inactive”.
In the case of `N#C/C(=C/c1ccc(F)cc1)C(N)=S`, the Potency is reported as “inactive”.
In the case of `CC(C)(C=O)C1=CC(=O)c2ccccc2C1=O`, the Potency is reported as 20.7 µM (active).
With `c1ccc(CSc2nnc(-c3ccco3)n2Cc2ccco2)cc1` the Potency was “inactive”.
In the case of `COc1ccccc1[C@H]1C(c2cccc(Cl)c2)=NN(c2ccccc2)[C@@H]1CO`, the Potency is reported as “inactive”.
With `C[C@@H]1Cc2c(O)c(O)cc(O)c2C(=O)O1` the Potency was “inactive”.
With `COc1ccc(C(=O)/C=C/C(=O)N(CC(=O)NC2CCCCC2)Cc2ccccc2)c(O)c1` the Potency was 14.6 µM (active).
In the case of `COc1ccc(CCNC(=O)C2CCN(S(=O)(=O)c3ccc(OC)c(OC)c3)CC2)cc1OC`, the Potency is reported as “inactive”.
In the case of `Cc1cc2nc3ccc(=[N+](C)C)cc-3sc2cc1N`, the Potency is reported as “inactive”.
With `CC(=O)/C(N=Nc1nc2c([nH]1)c(=O)n(C)c(=O)n2C)=C(\C)O` the Potency was “inactive”.
With `CCn1nc(C)c(CNC(=O)c2cc(COc3ccc(F)cc3Cl)on2)c1C` the Potency was “inactive”.
In the case of `COCCNC(=O)c1c(N)n(-c2cccc(C)c2)c2nc3ccccc3nc12`, the Potency is reported as 41.2 µM (active).

From PubChem BioAssay AID493192 (National Center for Advancing Translational Sciences (NCATS), 2011)
Potency is read from the fitted curve at half-maximal effect.
